# Data: PubChem BioAssay (NCI)
# Compounds without any hit were thinned out: in the full panel of roughly 79,000, 15% have a hit. Activity calls are given as the source filed them. Rule as the data show it: active = growth inhibition above about 70%; inactive = the rest. Where a SMILES comes first, the peptide text is derived from it.
# Assay: NCI Yeast Anticancer Drug Screen. Data for the mlh1 rad18 strain (AID 175)
# Conditions: S. cerevisiae mlh1 rad18 strain growth inhibition; at 50.0 µM; active compounds read high
# Procedure, shortened: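 Inhibition values reflect reduced growth of mutant yeast versus vehicle-treated controls following compound exposure; the mutations affect DNA damage repair.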
row,Structure (SMILES),growth inhibition
1,Cn1ncc2c(NCCc3ccccc3)nc(Cl)nc21,30.2% (inactive)
2,Cn1c(-c2ccccc2)c2c(=O)oc3ccccc3c2c1-c1ccccc1,19.1% (inactive)
3,O=C(NC1CCCCC1Cl)C1CCCCC1 (stereo not given),-14.8% (inactive)
4,O=C1OC(c2ccc([N+](=O)[O-])cc2)=N/C1=C\c1ccccc1,-11.5% (inactive)
5,CC1=CC(=O)C2C(C)(C)CCCC2(C)C1(O)CCc1ccoc1 (stereo not given),96.8% (active)
6,CN(CC1CCCCC1=O)CC1CCCCC1=O (stereo not given),-3.55% (inactive)
7,N#CCc1ccccc1S(=O)(=O)O,0.25% (inactive)
8,NC(=O)C(=CNC(=S)Nc1cccc(C(F)(F)F)c1)C(N)=O,-56% (inactive)
9,CCSC(OC(C)=O)C(Nc1ccc([N+](=O)[O-])cc1[N+](=O)[O-])C(OC(C)=O)C(OC(C)=O)C(COC(C)=O)OC(C)=O (stereo not given),24.9% (inactive)
10,CCOC(CN(C(C)C)C(C)C)OCC,14.9% (inactive)
11,CCOC(=O)N(c1ccccc1)c1ccccc1,15.2% (inactive)
12,COc1ccc(/C(C)=N/[O-])cc1CS[n+]1ccccc1,48.6% (inactive)
13,COc1ccc2c(c1)C=C(C(C)(C)C)NS2(=O)=O,63.4% (inactive)
14,O=C(Nc1ccc(CCc2ccc(NC(=O)C34CC5CC(CC(C5)C3)C4)cc2)cc1)C12CC3CC(CC(C3)C1)C2,2.55% (inactive)
15,CC(C)OC(=O)Oc1ccc(Cl)cc1,9.8% (inactive)
16,Cc1ccc(/C(O)=C/C(=O)C(=O)NC23CC4CC(CC(C4)C2)C3)cc1,23.4% (inactive)
17,COC(=O)c1cc2ccccc2n1C,-8.15% (inactive)
18,c1ccc(-c2nc3ccccc3nc2SCc2cccnc2)cc1,-9.8% (inactive)
19,COc1ccc(NC(N)=O)cc1,10.4% (inactive)
20,COc1cc(/C=C2\C(=O)N(C(=O)c3ccc(NC(C)=O)cc3)N=C2C)ccc1O,-64% (inactive)

row,Structure (SMILES),growth inhibition
1,C/C=C/C[P+](Cc1ccccc1)(c1ccccc1)c1ccccc1,14.3% (inactive)
2,O=C(O)CSc1ncccc1[N+](=O)[O-],4.35% (inactive)
3,FC(F)(F)c1ccc(C2SCc3nc4ccccc4n32)cc1 (stereo not given),11.3% (inactive)
4,CC1CC(C)OC(C)(c2ccccc2)O1 (stereo not given),8.6% (inactive)
5,COc1ccc(-n2cc3c(=O)nccc-3c3ccccc32)cc1OC,-0.6% (inactive)
6,Cc1cc(Cl)nc(/N=C(\N)Nc2ccc(Cl)c(Cl)c2)n1,7.6% (inactive)
7,NC(CCCO)C(=O)O (stereo not given),-26.1% (inactive)
8,Oc1ccccc1C1SCSCS1,5.85% (inactive)
9,O=C1NN2CCCN=C2c2ncccc21,20.8% (inactive)
10,CCC(=O)OC1CCC2(C)C(=CCC3C2CCC2(C)C(C(C)CCCC(C)C)CCC32)C1 (stereo not given),-12.2% (inactive)
11,Cc1ccc(S/C=C/Sc2ccc(C)cc2)cc1,36% (inactive)
12,O=C1OC(Nc2ccccc2)C(Cl)=C1Cl (stereo not given),-0.15% (inactive)
13,CCCCOC(=O)Nc1ccccc1OCC,-11.2% (inactive)
14,Cc1cccc(NC(C(=O)O)c2ccccc2)c1 (stereo not given),5.45% (inactive)
15,O=C(/C=C/c1ccccc1)OCCCl,-7.35% (inactive)
16,CCCCCCCCCCCCCCCCCCNc1ccccc1,16.2% (inactive)
17,CC(C)=CC(=O)OC1C2C(CC(C)C3C(O)CC(=O)C13C)OC(=O)C2C (stereo not given),-16.9% (inactive)
18,O=C(O)c1ccc(Nc2nc3ccccc3nc2-c2cccs2)cc1,-9.7% (inactive)
19,CSCCC(N)C(=O)NC(CCSC)C(=O)O (stereo not drawn) (H-Met-Met-OH; configuration not given here),-5.7% (inactive)
20,O=C(NC(=O)C(Cl)Cl)OC1c2cc(Cl)ccc2-c2c(Cl)cc(Cl)cc21 (stereo not given),99.2% (active)
